Source: PubChem BioAssay
An excerpt weighted towards active compounds, which were near 2.9% of everything screened.
PLCg1 inh = blocks human PLC-gamma1 enzyme activity; AID 720700; P19174; purified PLC-gamma1, fluorogenic substrate, fluorescence; 0.84% of 370,000 active; inhibition, % at 12.2 µM; in the data active = inhibition above about 9.5%
Target sequence (P19174 whole entry, looked up): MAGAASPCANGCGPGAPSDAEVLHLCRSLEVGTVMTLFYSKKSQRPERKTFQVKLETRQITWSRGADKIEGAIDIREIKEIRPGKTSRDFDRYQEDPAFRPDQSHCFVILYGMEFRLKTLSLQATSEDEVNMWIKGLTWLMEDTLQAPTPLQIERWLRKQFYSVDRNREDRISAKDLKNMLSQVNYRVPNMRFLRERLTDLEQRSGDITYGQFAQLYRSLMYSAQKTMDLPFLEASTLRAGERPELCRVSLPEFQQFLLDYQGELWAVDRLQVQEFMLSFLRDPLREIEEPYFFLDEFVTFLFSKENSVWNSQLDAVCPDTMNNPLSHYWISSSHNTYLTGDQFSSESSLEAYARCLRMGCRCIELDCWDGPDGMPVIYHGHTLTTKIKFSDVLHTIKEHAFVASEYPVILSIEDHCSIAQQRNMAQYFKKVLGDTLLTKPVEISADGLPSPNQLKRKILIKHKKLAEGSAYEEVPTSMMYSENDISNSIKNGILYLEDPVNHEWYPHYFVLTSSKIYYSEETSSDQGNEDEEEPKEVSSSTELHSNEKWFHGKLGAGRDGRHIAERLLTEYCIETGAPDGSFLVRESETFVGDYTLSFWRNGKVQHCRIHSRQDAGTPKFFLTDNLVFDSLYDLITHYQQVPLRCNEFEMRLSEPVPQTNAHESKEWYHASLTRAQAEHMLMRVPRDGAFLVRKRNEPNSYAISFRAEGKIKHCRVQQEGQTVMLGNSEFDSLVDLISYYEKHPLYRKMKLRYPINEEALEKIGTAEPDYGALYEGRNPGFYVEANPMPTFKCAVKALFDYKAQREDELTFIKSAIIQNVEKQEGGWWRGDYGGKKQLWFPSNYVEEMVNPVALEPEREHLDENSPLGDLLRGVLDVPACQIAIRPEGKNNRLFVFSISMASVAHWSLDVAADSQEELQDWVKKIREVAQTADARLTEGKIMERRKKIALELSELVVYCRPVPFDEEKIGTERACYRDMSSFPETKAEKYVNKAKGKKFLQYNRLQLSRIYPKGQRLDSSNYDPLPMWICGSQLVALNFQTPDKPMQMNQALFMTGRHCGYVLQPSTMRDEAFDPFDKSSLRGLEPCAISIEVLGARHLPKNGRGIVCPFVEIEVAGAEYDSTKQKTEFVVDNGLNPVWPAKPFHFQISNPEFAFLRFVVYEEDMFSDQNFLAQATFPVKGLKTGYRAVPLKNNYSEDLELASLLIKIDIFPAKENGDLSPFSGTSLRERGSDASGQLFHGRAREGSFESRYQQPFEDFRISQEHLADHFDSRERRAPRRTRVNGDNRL
proKLK7 act = activates the human kallikrein-7 zymogen; P49862; purified proKLK7, EDANS-DABCYL substrate fluorescence; 100% is mature enzyme control, 0% vehicle; activation, % at 7 µM; 0.9% of 370,000 active;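 active = activation above the mean of all tested compounds plus 3 SD, computed per campaign excluding outliers beyond control limits, cut at about 13% in these data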
ADAM17 inh = ADAM17 inhibition, QFRET primary screen; recombinant ADAM17, EDANS/DABCYL FRET peptide cleavage; 0.83% of 370,000 active; inhibition, % at 6.95 µM;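 active = inhibition above the mean of compounds lying between control limits plus 3 SD, set per campaign, cut at about 8.5% in these data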
ADAM10 inh = inhibits human ADAM10; O14672; recombinant ADAM10, EDANS/DABCYL FRET peptide cleavage, 3 h; inhibition, % at 7 µM; 0.62% of 370,000 active;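 active = inhibition above a per-campaign cutoff equal to the mean of compounds falling between control-based bounds plus 3 SD, cut at about 20% in these data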
PLC-beta3 inh = PLC-beta3 (human) inhibition, primary screen. Q01970. Purified PLC-beta3, fluorogenic substrate, fluorescence. inhibition, % at 12.2 µM. 0.18% of 370,000 active. AID 720704
ADAM10 ctr = counter-screen for ADAM17 exosite inhibitors: inhibitors of human ADAM10; 47% of 2,900 active; recombinant ADAM10, EDANS/DABCYL FRET peptide cleavage, 3 h; inhibition, % at 6.95 µM; shares compounds with ADAM17 inh;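 active = mean inhibition over the triplicate runs exceeds the activity threshold set in the earlier primary screen, cut at about 20% in these data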
ADAM17 confirm = confirmation of inhibitors of human ADAM17; 65% of 2,900 active; recombinant ADAM17, EDANS/DABCYL QFRET peptide cleavage; inhibition, % at 6.95 µM; shares compounds with ADAM17 inh;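 active = mean inhibition across replicates above the hit cutoff set in the primary screen, cut at about 8.5% in these data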
PLCg1 ctr = counter-screen for PLC-beta3 inhibitors: inhibitors of human PLC-gamma1 | inhibition, % at 12.3 µM | shares compounds with PLCg1 inh | 3.1% of 3,300 active | purified PLC-gamma1, fluorogenic substrate, fluorescence; in the data active = inhibition above about 9.5%
PLCb3 confirm = confirmation of human PLC-beta3 inhibitors | shares compounds with PLCg1 inh | purified PLC-beta3, fluorogenic substrate fluorescence | inhibition, % at 12.3 µM | 1% of 3,300 active | AID 743261
Numbers stand for hits; i = inactive; nt = no result given. Rule as the data show it, unless noted: active = inhibition above about 11%; inactive = the rest.

SMILES | PLCg1 inh | proKLK7 act | ADAM17 inh | ADAM10 inh | PLC-beta3 inh | ADAM10 ctr | ADAM17 confirm | PLCg1 ctr | PLCb3 confirm
O=S(=O)(Cc1ccc(Cl)cc1)C1CCCCC1O (stereo not drawn) | 11 | i | 11 | i | i | i | i | i | i
CC(C)NC(=O)c1ccccc1NS(=O)(=O)c1ccc(Br)s1 | i | i | i | i | i | nt | nt | nt | nt
COC1=C(N)C(=O)c2nc(C)ccc2C1=O | i | i | i | i | i | nt | nt | nt | nt
Cc1ccccc1OCC(=O)Nc1sc2c(c1C#N)CC(C)(C)NC2(C)C | i | i | i | i | i | nt | nt | nt | nt
CC1CC(C)CN(C(=O)COC(=O)COc2ccccc2C#N)C1 (stereo not drawn) | 12.7 | i | 9.7 | i | i | 21.6 | 10.7 | i | i
C[C@@H]1CC=C[C@@H]2[C@H]1C(=O)N(Cc1ccccc1)[C@H]2c1cccc(Br)c1 | 11.7 | i | 8.6 | i | i | i | 10.4 | i | i
Cc1ccc(N(CC(=O)NCc2cccnc2)S(C)(=O)=O)cc1C | 12 | i | 10 | i | i | i | i | i | i
O=C(O)c1cc(O)c2c(c1)[C@H]([C@H]1c3cc(C(=O)O)cc(O)c3C(=O)c3c(O[C@@H]4O[C@H](CO)[C@@H](O)[C@H](O)[C@H]4O)cccc31)c1cccc(OC3O[C@H](CO)[C@@H](O)[C@H](O)[C@H]3O)c1C2=O (stereo partly drawn) | 33 | i | 16 | i | 19 | i | 9.7 | 28 | i
O=C(COC(=O)c1cccc(S(=O)(=O)N2CCCCC2)c1)NCc1ccccc1 | i | i | i | i | i | nt | nt | nt | nt
Cc1ccc(CNC(=O)CCn2nc(-c3ccc(Cl)cc3)ccc2=O)cc1 | i | i | i | i | i | nt | nt | nt | nt
COCCNC(=S)N1C[C@H]2CON(C)[C@H]2C[C@H]1c1ccccc1Br | 9.7 | i | 9.4 | i | i | i | i | i | i
CCN1CCN(CCCNC(=O)c2cc3c(=O)oc4ccc(C)cc4c3s2)CC1 | i | i | i | i | i | nt | nt | nt | nt
CC(C)(C)c1ccc(C(=O)Nc2cc(Cl)c(F)cc2C(=O)O)cc1 | i | nt | i | i | i | nt | nt | nt | nt
Cc1cccc(NC(=O)[C@H]2CC(=O)O[C@@H]2c2ccccc2)c1C | i | i | i | i | i | nt | nt | nt | nt
Cc1cc(NC(=O)CSc2nc3cc(Cl)ccc3s2)no1 | i | i | i | i | i | nt | nt | nt | nt
COc1ccc(CNC(=O)C2(CC3CC(c4ccccc4)=NO3)CCN(C(=O)C3(C)CC3)CC2)cc1 (stereo not drawn) | 10.8 | i | 8.7 | i | i | i | i | i | i
CCN(CC(=O)Nc1ccccc1C(F)(F)F)C(=O)CSCc1ccc(C)cc1 | i | i | i | i | i | nt | nt | nt | nt
CCOC(=O)c1c(NC(=O)CSc2nnc(-c3c[nH]c4ccccc34)n2CCOC)sc2c1CCCCC2 | i | i | i | i | i | nt | nt | nt | nt
O=C(/C=C(/c1ccc(Cl)cc1)n1cncn1)c1ccccc1 | i | i | 9.7 | i | 11.2 | i | i | i | i
CC(=O)OCC(=O)[C@@]1(O)CC[C@H]2[C@@H]3CCC4=CC(=O)CC[C@]4(C)[C@H]3[C@@H](O)C[C@@]21C | i | i | i | i | i | nt | nt | nt | nt
Cc1nc2ccc(S(=O)(=O)NCC(=O)NCc3ccc4c(c3)OCO4)cc2s1 | i | i | 11 | i | 12 | i | 15 | i | i
COc1cccc(-c2ccc3ncnc(NCc4ccc5c(c4)OCO5)c3c2)c1 | 11 | i | 11 | i | 12 | i | i | i | i
